The values that follow come from PubChem BioAssay (Tox21).

The target of test [1] is Thyrotropin-releasing hormone receptor (Homo sapiens) (UniProt P34981). The test is described as follows: qHTS assay to identify small molecule agonists of the thyrotropin-releasing hormone receptor (TRHR) signaling pathway (AID 1346891; calls by dose curve;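 note: HEK293 cells expressing TRHR with calcium dye readout; series mostly up to about 58 µM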). The method in brief:
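HEK293/TRHR cells, 1500 per well, 18 h 37 °C; Ca dye 2 h 37 °C; pin-tool compound addition (agonist mode); kinetic fluorescence 3 min, 1 s reads; 15 concentrations, triplicate.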

Test [2] is described as follows: Human pregnane X receptor (PXR) small molecule agonists, qHTS cell viability counter screen (AID 1346977). Note: nearly all actives have a fitted effect of over 50% in size. In outline:
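Fluorescence read-out (CellTiter-Fluor) of viability in PXR-Luc HepG2 cells, multiplexed with the luciferase agonist read. Compounds in DMSO added after 5hr plating; 24hr total exposure at 37C, 5% CO2.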
On the technique in general: qHTS replaces the single test concentration by a dilution series.

Test [3] can be described thus: Caspase-3/7 induction in HepG2 cells by small molecules, qHTS assay (AID 1346978). Note: nearly all actives have a fitted effect of over 15% in size. In outline:
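Caspase-3/7 induction was measured by Caspase-Glo 3/7 luminescence (30 min, room temperature) after a 17 hr compound exposure of wild-type HepG2 cells seeded at 2,000 per well and pre-incubated 5 hr.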

Test [4] can be described thus: Caspase-3/7 induction in CHO-K1 cells by small molecules, qHTS cell viability counter screen (AID 1346979). Note: nearly all actives have a fitted effect of over 35% in size. The method in brief: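 CHO-K1 wt, 1,500 cells/well; 5hr pre-incubation 37C/5% CO2; compound pin transfer (DMSO); 16hr exposure; CellTiter-Fluor added, 1hr, fluorescence read.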
Test [5] can be described thus: Caspase-3/7 induction in CHO-K1 cells by small molecules, qHTS assay (AID 1346980). Note: nearly all actives have a fitted effect of over 15% in size. The method in brief: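 Luminescent Caspase-Glo 3/7 read (30min, room temperature) quantified apoptosis induction. Cells were wild-type CHO-K1, treated with compound for 17hr at 37 C and 5% CO2.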
The nature of test [6]: Caspase-3/7 induction in HepG2 cells by small molecules, qHTS cell viability counter screen (AID 1346981). Note: series mostly up to about 92 µM; nearly all actives have a fitted effect of over 30% in size. The method in brief: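 In this quantitative HTS counter screen, compounds delivered in DMSO were left on unmodified HepG2 cells for 16 hr at 37 C. Viability was then determined fluorometrically with CellTiter-Fluor, in parallel with caspase-3/7 induction in the same wells.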

The target of test [7] is Nuclear receptor subfamily 1 group I member 2 (Homo sapiens) (UniProt O75469). The test is described as follows: Human pregnane X receptor (PXR) small molecule agonists, qHTS assay (AID 1346982). Note: nearly all actives have a fitted effect of over 35% in size. Note: potency is the fitted concentration of half-maximal effect. The method in brief:
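Reporter HepG2 cells expressing PXR-Luc are cultured in charcoal-stripped FBS (5%), treated with compounds for 24 hr at 37 C, and assayed by ONE-Glo luminescence after 30 min at room temperature.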

The target of test [8] is Acetylcholinesterase (Homo sapiens) (UniProt P22303). The test is described as follows: Acetylcholinesterase (AChE) small molecule antagonists: enzyme-based qHTS assay (AID 1347397; calls by dose curve; note: nearly all actives have a fitted effect of over 55% in size). Conditions: Potency: AChE enzyme activity inhibition; outcome: AChE enzyme activity inhibition. In outline:
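First, recombinant human AChE (50 mU/mL as dispensed) received test compound or DMSO. Second, plates stood 30 min at room temperature. Third, DTNB and acetylthiocholine were added, followed by 10 min at room temperature and colorimetric detection.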

The target is the same in test [9]. Put plainly: Acetylcholinesterase (AChE) small molecule antagonists: fluorescence cell-based qHTS assay (AID 1347398; calls by dose curve; note: nearly all actives have a fitted effect of over 50% in size). To be noted: Potency: AChE activity; outcome: AChE activity. The method in brief: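 Homogeneous quantitative HTS format. SH-SY5Y cells seeded at 2,000 per well settle overnight at 37 C. Compound pretreatment runs 30 min (37 C, 5% CO2); substrate/probe mix then reacts 40 min at RT before reading 490/520 nm.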

For test [10] the target is unchanged. Put plainly: Acetylcholinesterase (AChE) small molecule antagonists: enzyme-based qHTS assay with human liver microsomes (AID 1347399; calls by dose curve; note: nearly all actives have a fitted effect of over 60% in size). To be noted: Potency: qHTS inhibition; outcome: qHTS inhibition. The method in brief:
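Recombinant human AChE (50 mU/mL in the enzyme mix) and human liver microsomes (0.25 mg/mL final) were preincubated with compound and NADPH (0.25 mg/mL final) for 30 min at 37 C. Acetylthiocholine/DTNB was then added; thiocholine was read colorimetrically after 10 min at room temperature.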

Test [11] concerns the target Cytochrome P450 2D6 (Homo sapiens) (UniProt P10635). The test is described as follows: Cytochrome P450 Family 2 Subfamily D Member 6 (CYP2D6) small molecule antagonists: luciferase reporter qHTS assay (AID 1671196). Note: nearly all actives have a fitted effect of over 50% in size. Note: potency is the fitted concentration of half-maximal effect. The method in brief: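 Test chemicals meet CYP2D6 plus proluciferin substrate (10 min, RT); NADPH regenerating solution then drives turnover for 1 h. Detection reagent halts the reaction; luminescence measured after 20 min.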
For orientation: In a reporter assay the amount or activity of a reporter protein is the signal.

Test [12] addresses Cytochrome P450 2C19 (Homo sapiens) (UniProt P33261). Put plainly: Cytochrome P450 Family 2 Subfamily C Member 19 (CYP2C19) small molecule antagonists: luciferase reporter qHTS assay (AID 1671197). Note: nearly all actives have a fitted effect of over 65% in size. Note: potency is the fitted concentration of half-maximal effect. In outline: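 Quantitative high-throughput screen of the Tox21 library using CYP2C19 with proluciferin substrate. Reaction: NADPH regeneration, 37C, 1 h, after 10 min compound preincubation at room temperature. Readout: luminescence.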

Test [13] addresses Cytochrome P450 2C9 (Homo sapiens) (UniProt P11712). The test is described as follows: Cytochrome P450 Family 2 Subfamily C Member 9 (CYP2C9) small molecule antagonists: luciferase reporter qHTS assay (AID 1671198). Note: nearly all actives have a fitted effect of over 50% in size. Note: potency is the fitted concentration of half-maximal effect. The method in brief:
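Enzyme-substrate mix preincubated with compound 10 min at room temperature; reaction started with NADPH regeneration solution, 1 h 37C. Luminescent luciferin product read after 20 min detection reagent.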

In test [14] the target is Cytochrome P450 1A2 (Homo sapiens) (UniProt P05177). Put plainly: Cytochrome P450 Family 1 Subfamily A Member 2 (CYP1A2) small molecule antagonists: luciferase reporter qHTS assay (AID 1671199). Note: nearly all actives have a fitted effect of over 50% in size. Note: potency is the fitted concentration of half-maximal effect. The method in brief:
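Steps: enzyme-substrate mix dispensed; test compounds and furafylline control pinned in; 10 min room temperature; NADPH regeneration solution added, 1 h; reaction stopped with luciferin detection reagent; luminescence read after 20 min.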

In test [15] the target is Cytochrome P450 3A4 (Homo sapiens) (UniProt P08684). The test is described as follows: Cytochrome P450 Family 3 Subfamily A Member 4 (CYP3A4) small molecule antagonists: luciferase reporter qHTS assay (AID 1671201). Note: nearly all actives have a fitted effect of over 50% in size. Note: potency is the fitted concentration of half-maximal effect. The method in brief: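 Luminescent readout (RLU) proportional to CYP3A4 activity, from luciferin generated off a proluciferin substrate. Enzyme–substrate mix plus compound 10 min at room temp, NADPH regeneration 1 h, detection reagent 20 min.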

Test [16] has as its target Acetylcholinesterase (Homo sapiens) (UniProt P22303). The test is described as follows: Acetylcholinesterase (AChE) small molecule antagonists: colormetric cell-based qHTS assay (AID 1347395; calls by dose curve; note: nearly all actives have a fitted effect of over 30% in size). The method in brief:
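SH-SY5Y cells; cpd 30 min 37 C; + DTNB/acetylthiocholine, 90 min 37 C; colorimetric thiocholine read; qHTS.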

For test [17], the target named is Voltage-gated inwardly rectifying potassium channel KCNH2 (Homo sapiens) (UniProt Q12809). The test is described as follows: Human Ether-a-go-go-Related Gene (hERG) channel small molecule antagonists: fluorescence cell-based qHTS assay (AID 1671200). The method in brief: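 Read-out: thallium influx as a surrogate for potassium, tracked as fluorescence (480 nm ex/540 nm em) every second for 2 min after Stimulus Buffer addition in dye-loaded hERG-U2OS cells.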
For orientation: Block of hERG is tested as a sign of cardiac risk.

Results filed as inconclusive are left out. Calls of active or inactive are those of the source. Unless noted, calls come from the whole dose curve; as a rule, active = well fitted curve in the direction sought with a large enough effect in the repeat runs; inconclusive = weak or mixed curves; inactive = no such curve, though single readings can be large; an effect the other way counts as inactive or inconclusive.

Chain of Cytochrome P450 2C9 (Homo sapiens) (P11712 whole entry, looked up): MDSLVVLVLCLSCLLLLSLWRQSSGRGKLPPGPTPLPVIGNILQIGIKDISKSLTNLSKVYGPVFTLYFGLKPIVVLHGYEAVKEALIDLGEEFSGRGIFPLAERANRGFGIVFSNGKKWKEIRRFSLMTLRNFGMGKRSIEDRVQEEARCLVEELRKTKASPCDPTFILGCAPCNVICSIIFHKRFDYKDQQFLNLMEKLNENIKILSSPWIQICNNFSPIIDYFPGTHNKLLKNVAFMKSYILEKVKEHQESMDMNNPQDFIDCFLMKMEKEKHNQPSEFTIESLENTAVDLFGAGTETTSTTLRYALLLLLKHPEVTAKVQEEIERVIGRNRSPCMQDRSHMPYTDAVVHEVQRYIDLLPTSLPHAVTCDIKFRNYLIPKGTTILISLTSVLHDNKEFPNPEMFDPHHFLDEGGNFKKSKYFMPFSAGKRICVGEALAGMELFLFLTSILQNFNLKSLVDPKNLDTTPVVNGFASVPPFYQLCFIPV
Chain of Nuclear receptor subfamily 1 group I member 2 (Homo sapiens) (O75469 whole entry, looked up): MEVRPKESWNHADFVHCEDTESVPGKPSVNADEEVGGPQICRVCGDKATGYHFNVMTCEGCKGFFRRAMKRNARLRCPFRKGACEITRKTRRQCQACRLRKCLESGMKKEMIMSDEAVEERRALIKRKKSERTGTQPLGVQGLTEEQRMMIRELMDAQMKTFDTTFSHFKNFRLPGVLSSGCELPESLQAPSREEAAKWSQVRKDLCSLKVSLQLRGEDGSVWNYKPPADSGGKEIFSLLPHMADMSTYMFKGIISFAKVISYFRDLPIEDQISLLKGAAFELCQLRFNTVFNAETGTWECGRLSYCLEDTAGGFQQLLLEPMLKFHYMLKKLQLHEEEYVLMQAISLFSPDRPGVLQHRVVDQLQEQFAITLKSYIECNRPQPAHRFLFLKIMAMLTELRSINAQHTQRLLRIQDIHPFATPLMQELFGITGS
Chain of Voltage-gated inwardly rectifying potassium channel KCNH2 (Homo sapiens) (Q12809 whole entry, looked up): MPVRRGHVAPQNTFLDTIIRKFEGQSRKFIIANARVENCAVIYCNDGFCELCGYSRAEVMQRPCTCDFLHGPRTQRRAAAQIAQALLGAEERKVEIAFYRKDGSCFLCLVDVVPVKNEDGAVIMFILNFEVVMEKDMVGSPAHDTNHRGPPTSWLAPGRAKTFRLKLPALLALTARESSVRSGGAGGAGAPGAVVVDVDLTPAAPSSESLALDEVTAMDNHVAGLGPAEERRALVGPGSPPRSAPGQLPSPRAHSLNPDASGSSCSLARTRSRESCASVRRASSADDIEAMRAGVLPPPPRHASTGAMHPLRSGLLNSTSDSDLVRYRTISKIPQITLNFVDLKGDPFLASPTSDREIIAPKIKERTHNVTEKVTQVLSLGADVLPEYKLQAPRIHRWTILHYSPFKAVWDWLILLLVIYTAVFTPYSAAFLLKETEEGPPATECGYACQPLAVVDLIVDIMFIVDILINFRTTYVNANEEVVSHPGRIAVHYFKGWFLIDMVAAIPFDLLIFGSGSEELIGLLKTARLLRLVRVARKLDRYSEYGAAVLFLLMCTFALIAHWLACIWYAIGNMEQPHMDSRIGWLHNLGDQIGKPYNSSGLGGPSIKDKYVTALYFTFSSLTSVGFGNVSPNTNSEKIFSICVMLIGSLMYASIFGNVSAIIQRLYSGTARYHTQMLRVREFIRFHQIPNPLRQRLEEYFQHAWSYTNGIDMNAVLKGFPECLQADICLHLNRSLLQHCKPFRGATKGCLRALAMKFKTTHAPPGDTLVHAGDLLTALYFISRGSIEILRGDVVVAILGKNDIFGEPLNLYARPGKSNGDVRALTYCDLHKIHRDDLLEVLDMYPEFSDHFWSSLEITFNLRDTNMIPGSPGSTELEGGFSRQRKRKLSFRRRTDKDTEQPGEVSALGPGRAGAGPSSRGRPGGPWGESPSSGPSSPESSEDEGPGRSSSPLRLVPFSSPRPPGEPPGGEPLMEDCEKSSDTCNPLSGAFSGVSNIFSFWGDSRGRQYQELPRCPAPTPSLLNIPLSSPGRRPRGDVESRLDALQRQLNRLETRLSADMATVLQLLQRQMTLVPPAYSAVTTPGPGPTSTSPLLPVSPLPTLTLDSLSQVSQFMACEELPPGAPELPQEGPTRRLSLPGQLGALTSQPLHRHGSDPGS
Chain of Cytochrome P450 2C19 (Homo sapiens) (P33261 whole entry, looked up): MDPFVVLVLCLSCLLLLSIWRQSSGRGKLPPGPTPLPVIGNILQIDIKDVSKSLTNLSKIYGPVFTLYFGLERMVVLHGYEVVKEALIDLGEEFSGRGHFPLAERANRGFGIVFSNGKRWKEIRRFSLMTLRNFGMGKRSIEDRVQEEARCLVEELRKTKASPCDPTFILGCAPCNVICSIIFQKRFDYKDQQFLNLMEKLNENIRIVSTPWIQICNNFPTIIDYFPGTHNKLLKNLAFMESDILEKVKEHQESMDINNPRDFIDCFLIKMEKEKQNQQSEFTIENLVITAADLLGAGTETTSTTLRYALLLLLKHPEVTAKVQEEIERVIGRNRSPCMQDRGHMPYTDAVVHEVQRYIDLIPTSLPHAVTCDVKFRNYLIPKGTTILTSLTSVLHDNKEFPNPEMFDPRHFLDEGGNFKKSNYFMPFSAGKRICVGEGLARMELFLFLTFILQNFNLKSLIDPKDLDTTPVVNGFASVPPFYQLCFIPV
Chain of Cytochrome P450 1A2 (Homo sapiens) (P05177 whole entry, looked up): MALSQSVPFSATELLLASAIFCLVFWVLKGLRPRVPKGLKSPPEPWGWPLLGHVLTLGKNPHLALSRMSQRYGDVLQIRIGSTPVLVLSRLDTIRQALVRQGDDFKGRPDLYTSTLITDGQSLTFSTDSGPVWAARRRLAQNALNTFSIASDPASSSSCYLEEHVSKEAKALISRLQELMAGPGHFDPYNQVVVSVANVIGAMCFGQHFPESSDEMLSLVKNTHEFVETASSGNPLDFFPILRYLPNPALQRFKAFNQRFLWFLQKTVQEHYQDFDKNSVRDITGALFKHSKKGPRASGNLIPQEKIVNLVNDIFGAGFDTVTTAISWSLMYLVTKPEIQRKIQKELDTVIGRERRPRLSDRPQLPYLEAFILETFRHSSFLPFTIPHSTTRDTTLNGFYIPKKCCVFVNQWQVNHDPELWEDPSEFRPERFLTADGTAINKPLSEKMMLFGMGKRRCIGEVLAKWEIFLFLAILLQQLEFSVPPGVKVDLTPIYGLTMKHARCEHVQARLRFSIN
Chain of Cytochrome P450 3A4 (Homo sapiens) (P08684 whole entry, looked up): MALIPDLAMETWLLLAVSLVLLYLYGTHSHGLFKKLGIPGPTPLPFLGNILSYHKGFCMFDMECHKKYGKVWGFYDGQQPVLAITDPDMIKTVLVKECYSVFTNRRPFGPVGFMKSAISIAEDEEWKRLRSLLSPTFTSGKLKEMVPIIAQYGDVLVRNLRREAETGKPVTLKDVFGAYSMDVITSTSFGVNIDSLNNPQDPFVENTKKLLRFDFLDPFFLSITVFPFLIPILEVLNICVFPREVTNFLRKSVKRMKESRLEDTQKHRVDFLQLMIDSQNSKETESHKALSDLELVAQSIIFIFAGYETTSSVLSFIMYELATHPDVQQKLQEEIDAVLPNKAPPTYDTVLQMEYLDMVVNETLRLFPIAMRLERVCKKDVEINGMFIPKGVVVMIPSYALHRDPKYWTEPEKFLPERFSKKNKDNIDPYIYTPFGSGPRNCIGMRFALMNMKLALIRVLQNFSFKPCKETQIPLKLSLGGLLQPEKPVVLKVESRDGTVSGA
Chain of Cytochrome P450 2D6 (Homo sapiens) (P10635 whole entry, looked up): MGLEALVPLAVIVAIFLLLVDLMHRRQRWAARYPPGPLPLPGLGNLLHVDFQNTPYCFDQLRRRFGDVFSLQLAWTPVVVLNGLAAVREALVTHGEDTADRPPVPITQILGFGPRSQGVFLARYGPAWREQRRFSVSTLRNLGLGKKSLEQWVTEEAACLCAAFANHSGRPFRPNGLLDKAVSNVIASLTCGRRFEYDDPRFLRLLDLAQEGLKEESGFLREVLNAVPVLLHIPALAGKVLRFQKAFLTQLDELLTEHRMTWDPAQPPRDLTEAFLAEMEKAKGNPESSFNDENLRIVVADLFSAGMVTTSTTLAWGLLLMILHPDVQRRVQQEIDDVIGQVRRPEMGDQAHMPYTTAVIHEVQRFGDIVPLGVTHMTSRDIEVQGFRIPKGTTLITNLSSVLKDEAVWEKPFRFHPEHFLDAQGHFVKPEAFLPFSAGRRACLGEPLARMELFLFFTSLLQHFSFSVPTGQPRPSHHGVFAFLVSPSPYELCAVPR
Chain of Thyrotropin-releasing hormone receptor (Homo sapiens) (P34981 whole entry, looked up): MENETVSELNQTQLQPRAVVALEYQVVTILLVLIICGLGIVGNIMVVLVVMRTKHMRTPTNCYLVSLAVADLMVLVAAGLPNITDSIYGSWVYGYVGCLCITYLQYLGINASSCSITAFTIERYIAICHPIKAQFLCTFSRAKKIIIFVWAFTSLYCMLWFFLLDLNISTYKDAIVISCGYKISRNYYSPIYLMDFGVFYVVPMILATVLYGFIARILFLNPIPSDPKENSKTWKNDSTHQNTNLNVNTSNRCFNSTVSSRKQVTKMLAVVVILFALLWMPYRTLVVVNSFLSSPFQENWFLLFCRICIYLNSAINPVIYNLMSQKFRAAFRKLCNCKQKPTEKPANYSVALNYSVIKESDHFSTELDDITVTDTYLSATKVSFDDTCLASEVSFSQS

Consider `CCc1ccc(C2CCNCC2)cc1`, for which the compound was called inactive in test [1], in [3] and in test [5]. In addition, the Potency result in test [2], in test [4], in test [6], in test [7], in test [8] and in test [9] was “inactive” throughout. For the same compound, the Potency result in test [10], in test [12], in test [13], in [14] and in test [15] was “inactive” each time. For the same compound, the Potency in [11] was 617 nM (active).
With `CC(Cl)(Cl)Cl`, the call in test [1], in test [3] and in [5] was inactive. Besides, the Potency entry in test [2], in test [4], in [6], in [7], in test [16] and in test [9] was “inactive” throughout. In addition, the Potency entry in [10], in test [11], in test [12], in test [13], in [14] and in test [17] was “inactive” each time. The Potency entry in test [15] was “inactive”.
As to `BrCCc1ccccc1`, the call in test [1], in test [3] and in [5] was inactive. In addition, the Potency entry in [2], in [4], in [6], in test [7], in [16] and in [8] was “inactive” throughout. Also, the Potency entry in test [9], in [10], in test [12], in test [13], in test [14] and in [17] was “inactive” each time. Besides, the Potency entry in test [15] was “inactive”.
As to `O=C(Cl)C(Cl)(Cl)Cl`, the compound was classed as inactive in test [1], in test [3] and in [5]. Further, the Potency result in test [2], in test [4], in [6], in test [16], in test [8] and in test [9] was “inactive” each time. Moreover, the Potency entry in [10], in [12], in test [13], in [14], in test [17] and in [15] was “inactive” in each case. In test [7], the Potency was 43.5 µM (active).
Take `CCOP(=S)(OCC)Oc1ccc(Cl)cc1Cl`: the call in test [1], in [3] and in test [5] was inactive. For the same compound, the Potency entry in [2], in test [4], in test [6], in test [7], in test [16] and in test [8] was “inactive” each time. Further, the Potency result in test [10], in test [11] and in [17] was “inactive” in each case. The Potency was 0.399 µM (active) in test [12], 3.56 µM (active) in test [13], 2.83 µM (active) in test [14] and 2.83 µM (active) in [15].
On to `CN(CCO)CCO`, for which the compound was called inactive in test [1], in test [3] and in test [5]. The Potency entry in [2], in test [4], in test [6], in [7], in test [16] and in test [8] was “inactive” in each case. Also, the Potency result in test [9], in test [10], in [12], in [13], in [17] and in [15] was “inactive” each time.
Take `O=C(O)C(Br)(Br)Br`: the call in test [1], in [3] and in test [5] was inactive. For the same compound, the Potency result in [2], in test [4], in test [6], in test [7], in test [8] and in test [9] was “inactive” each time. For the same compound, the Potency result in [10], in [11], in test [13], in test [17] and in [15] was “inactive” in each case. For the same compound, the Potency in test [12] was 31.7 µM (active).
In the case of `ClCCCCl`, the compound was classed as inactive in [1], in [3] and in test [5]. The Potency entry in test [2], in test [4], in test [6], in [7], in [16] and in test [9] was “inactive” throughout. For the same compound, the Potency entry in [10], in test [11], in [13], in test [17] and in test [15] was “inactive” in each case. Further, in [14], the Potency is 23.9 µM (active).
